# Screens (PubChem BioAssay)
# PPC-1+TRAIL kill = kills PPC-1 cancer cells in the presence of TRAIL. cell killing (% activity), % at 4 µM or 5 µM. hit rate 0.41% among 220,000. PPC-1 cells + TRAIL, ATPLite viability luminescence. AID 1443;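 active = cell killing above 50% in the first pass at 4 µM, then a duplicate retest at 5 µM averaging 50% or more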;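 also: plate controls were cells with TRAIL plus DMSO for no effect and medium-only wells lacking cells for full effect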
# SENP6 inh = inhibitors of human SENP6 protease. Recombinant SENP6 catalytic domain, aminoluciferin luminescence. inhibition, % at 10 µM. hit rate 1.8% among 330,000;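 active = inhibition above about 50% at the single tested dose, limit read from the data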;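 also: plate controls were DMSO wells with enzyme for no effect and DMSO wells lacking enzyme for full effect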
# SENP7 inh = SENP7 protease inhibition | recombinant SENP7, Z-RLRGG-aminoluciferin luminescence, 40 min | Q9BQF6 | inhibition, % at 5 µM | hit rate 1.5% among 330,000;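 active = inhibition above about 50% at the single test dose, limit read from the data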;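 also: plate controls were DMSO with enzyme for no effect and no enzyme buffer wells for full effect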
# Target sequence (Q9BQF6 706-1050 limits assumed): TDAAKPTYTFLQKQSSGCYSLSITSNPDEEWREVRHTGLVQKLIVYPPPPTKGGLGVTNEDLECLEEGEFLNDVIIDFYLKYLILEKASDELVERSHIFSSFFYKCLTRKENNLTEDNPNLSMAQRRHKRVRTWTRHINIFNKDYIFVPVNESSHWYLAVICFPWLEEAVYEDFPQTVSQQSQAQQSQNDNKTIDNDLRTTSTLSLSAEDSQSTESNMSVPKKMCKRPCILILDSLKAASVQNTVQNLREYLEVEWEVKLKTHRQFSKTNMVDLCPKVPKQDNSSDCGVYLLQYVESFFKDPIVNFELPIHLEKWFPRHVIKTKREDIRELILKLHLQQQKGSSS
# C8 TRAIL sens = sensitizes caspase-8 expressing cells to TRAIL; NB7+C8 cells + TRAIL, ATPlite viability luminescence; inhibition (viability loss, TRAIL sensitization), % at 10 µM; hit rate 1% among 360,000; AID 624354;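 active = compounds causing at least 50% loss of cell viability in the single-dose screen, relative to plate controls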
# SENP8 block-1 = inhibitors of human SENP8 protease; Q96LD8; purified SENP8, Z-RLRGG-aminoluciferin cleavage, luminescence; inhibition, % at 10 µM; hit rate 1.2% among 330,000; AID 2540; in the data active = inhibition above about 50%
# SENP8 block-2 = SENP8 (human) protease inhibition; AID 602440; recombinant SENP8, Nedd8 substrate fluorescence; inhibition, % at 20 µM; Q96LD8; hit rate 0.64% among 360,000; in the data active = inhibition mostly above about 40%, no sharp cut-off; inactive = mostly below about 27%
# PPC-1 tox = kills PPC-1 cells | AID 1447 | shares compounds with PPC-1+TRAIL kill | PPC-1 viability, ATPlite luminescence, overnight | hit rate 50% among 1,200 | cytotoxicity, % at 5 µM;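 active = reconfirmed compounds whose average cytotoxicity reaches 50% or more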;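 also: 0% = DMSO-treated cells and 100% = wells holding medium but no cells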
# SENP8 confirm = human SENP8 inhibition, confirmed; inhibition, % at 12.5 µM; Recombinant SENP8, Z-RLRGG-aminoluciferin luminescence, 60 min; AID 488912; hit rate 40% among 6,200; shares compounds with SENP7 inh;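 active = mean inhibition across replicates above about 50%, limit read from the data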
# SENP6 confirm = human SENP6 inhibition, confirmed; shares compounds with SENP7 inh; recombinant SENP6, Z-RLRGG-aminoluciferin luminescence; inhibition, % at 12.5 µM; hit rate 58% among 6,200; AID 488915
# SENP7 conf = confirmation of human SENP7 protease inhibitors | shares compounds with SENP7 inh | recombinant SENP7, Z-RLRGG-aminoluciferin luminescence, 40 min | inhibition, % at 12.5 µM | hit rate 69% among 6,200
# Casp3 SENP sel = caspase-3 inhibition (SENP selectivity assay); shares compounds with SENP7 inh; purified caspase-3, Z-DEVD-aminoluciferin luminescence, 60 min; inhibition, % at 12.5 µM; hit rate 60% among 6,200; AID 488918;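 active = mean inhibition above about 50%, limit read from the data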;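 also: plate controls were enzyme with DMSO for no effect and wells without caspase-3 for full effect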
# Target sequence (P42574 28-227 limits assumed): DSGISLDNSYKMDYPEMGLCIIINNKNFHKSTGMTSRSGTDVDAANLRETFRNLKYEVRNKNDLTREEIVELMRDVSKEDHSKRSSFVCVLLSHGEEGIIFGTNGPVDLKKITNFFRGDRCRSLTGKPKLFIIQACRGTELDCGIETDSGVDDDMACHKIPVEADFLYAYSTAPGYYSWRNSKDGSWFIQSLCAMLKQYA
# Luc interf = counter-screen for SENP inhibitors: luminescence interference. shares compounds with SENP7 inh. Pre-incubated SENP8/Z-RLRGG-aminoluciferin, luciferase luminescence interference. inhibition, % at 12.5 µM. hit rate 39% among 6,200;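 active = mean inhibition above about 50% when retested at one dose, limit read from the data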;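 also: plate controls were DMSO wells with completed reaction for no effect and substrate without enzyme for full effect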
# * marks the source's active call; other numbers are inactive results; i = inactive; . = not tested or not shown. Most compounds without a hit are left out; they make up all but 3% or so of the library.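 The calls were made as follows, unless noted: active = mean inhibition above about 50% in the one-dose retest (limit read from the data); inactive = the rest.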
SMILES,PPC-1+TRAIL kill,SENP6 inh,SENP7 inh,C8 TRAIL sens,SENP8 block-1,SENP8 block-2,PPC-1 tox,SENP8 confirm,SENP6 confirm,SENP7 conf,Casp3 SENP sel,Luc interf
CC1(C)NC(=O)N(CC(=O)N2CCCC(C(F)(F)F)C2)C1=O (configuration not stated),.,-18,-1,22,-5,7,.,.,.,.,.,.
c1ccc(Nc2nc3ccccc3o2)cc1,28,97*,97*,36,90*,10,.,10,97*,-1,93*,94*
OC[C@@H]1CN(Cc2cccs2)C[C@H](n2cnc3c(NCc4ccc(F)cc4)ncnc32)O1,.,.,.,9,.,21,.,.,.,.,.,.
COc1ccccc1Cn1[nH]nnc1=S,11,-20,4,-9,6,0,.,.,.,.,.,.
CN1CCSc2ccc(C(=O)Nc3cc(F)ccc3F)cc21,38,88*,89*,9,76*,-421,.,86*,86*,96*,79*,25
Cn1c(CC(=O)Nc2ccccc2F)nnc1SCC(=O)Nc1nccs1,.,-2,-6,3,2,13,.,.,.,.,.,.
C/C(=N\NC(=O)c1ccc(Cl)cc1)c1ccc(Br)s1,4,-23,-1,21,-5,20,.,.,.,.,.,.
CS/C(Nc1cc(Cl)ccc1Cl)=C(/C#N)C(=O)c1ccco1,21,97*,89*,76*,94*,11,23,92*,94*,98*,91*,97*
Cn1cc(CC(=O)N2CCN(c3ccc(Cl)cc3)CC2)c2ccccc21,-8,4,-1,-19,-2,10,3,.,.,.,.,.
CC(C)(C)C#CCn1c(/C=[N+](\[O-])C2CCCCC2)nc2ccccc21,.,-24,-1,-5,-9,-3,.,.,.,.,.,.
Cc1ccc(-c2cc(C(=O)N3CCN(c4ccc(F)cc4)CC3)c3ccccc3n2)o1,33,-14,4,11,-6,i,30,.,.,.,.,.
CN(C)c1ccc(Nc2nc(-c3cccnc3)cs2)cc1,70*,88*,89*,67*,87*,24,68*,43,78*,96*,92*,32
COC(=O)c1sccc1NC(=O)c1ccc2c(c1)OCO2,4,-5,6,-3,-24,-60,6,.,.,.,.,.
CCOc1ccc(OCc2cccc(C(=O)O)c2)cc1,59*,99*,100*,84*,96*,16,58*,10,100*,103*,99*,98*
O=C(NCCCN1CCOCC1)C(=O)N/N=C/c1ccc2c(c1)OCO2,22,-9,-1,-2,-2,-11,.,.,.,.,.,.
Cc1ccc(/C=C/C(=O)c2ccc(N3CCOCC3)cc2)s1,80*,81*,35,73*,68*,-12,78*,-1,33,33,16,0
O=C(Nc1nc2ccc(Cl)cc2s1)c1ccc(Br)o1,25,53*,59*,30,30,-274,.,10,18,7,16,6
CC1CN(C(=O)Cn2c(=O)oc3ccccc32)CC(C)O1 (configuration not stated),.,-16,2,-4,-3,5,.,.,.,.,.,.
NC(=O)c1ccccc1NC(=O)/C=C/c1ccc(Cl)cc1,56*,51*,63*,68*,22,3,57*,1,17,89*,66*,18
Cc1ccccc1N=Nc1c(O)[nH]c2ccccc12,.,4,8,-8,9,-38,.,.,.,.,.,.
COc1cccc(-c2nc(-c3ccccn3)no2)c1,76*,97*,97*,.,92*,.,81*,95*,98*,103*,98*,96*
Cc1cc(/C=N/Nc2ncnc(N)c2[N+](=O)[O-])c(C)n1-c1ccccc1,86*,0,97*,85*,94*,55*,87*,6,61*,95*,52*,11
CCCn1nnnc1NCc1ccccc1OCc1cccs1,6,-3,-2,-5,-3,10,13,.,.,.,.,.
NC(=O)c1ccsc1NC(=O)c1ccc2c(c1)CCCC2,78*,96*,99*,85*,96*,-178,76*,97*,97*,101*,96*,67*
CC1(C)NC(C(=O)O)Cc2c1[nH]c1ccccc21 (configuration not stated),-4,-2,-1,-1,-6,8,6,.,.,.,.,.
SMILES,PPC-1+TRAIL kill,SENP6 inh,SENP7 inh,C8 TRAIL sens,SENP8 block-1,SENP8 block-2,PPC-1 tox,SENP8 confirm,SENP6 confirm,SENP7 conf,Casp3 SENP sel,Luc interf
O=C(c1ccc2c3n(nc2c1)-c1ccccc1CO3)N1CCCCC1,58*,97*,95*,70*,91*,-8,60*,97*,98*,101*,97*,96*
Cc1ccc2nc(NC(=O)c3ccccn3)sc2c1,91*,96*,96*,91*,95*,-55,89*,58*,81*,93*,84*,11
CCN(C(=O)COC(=O)c1cc(OC)ccc1Br)C1CCS(=O)(=O)C1 (configuration not stated),.,-7,-13,-14,-22,10,.,.,.,.,.,.
O=C(COC(=O)c1cccnc1Cl)c1ccccc1,26,78*,65*,-24,23,1,.,56*,53*,87*,86*,71*
O=C(N/N=C/c1ccc([N+](=O)[O-])cc1)c1[nH]ncc1Br,27,86*,85*,49,72*,20,26,-4,9,48,88*,15
CC1C(=O)NN=C1C(=O)N/N=C/c1cccs1 (configuration not stated),6,4,-6,2,-10,4,.,.,.,.,.,.
N/C(=N\OCc1ccc([N+](=O)[O-])cc1)c1ccccn1,86*,95*,96*,.,90*,.,85*,94*,94*,100*,95*,71*
O=C(NC1CCCCC1)C(c1ccccc1)N(Cc1ccc2c(c1)OCO2)C(=O)c1cnsn1 (configuration not stated),1,-20,-5,15,-11,-30,8,.,.,.,.,.
